Test results: PubChem BioAssay AID2014 (Sanford-Burnham Center for Chemical Genomics, 2009)
Out of some 290,000 compounds screened, about 3,000 (1%) were called active. How the calls were made is not given here. Shown is part of a subset that was picked to be rich in actives.

Target: Polyadenylate-binding protein 1 (Homo sapiens) (UniProt P11940)
Assay: PABP poly(A) RNA binding inhibitors, primary screen, biochemical, fluorescence polarization, uHTS (AID 2014);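 further: calls also rest on retests at 20 µM and on dose response follow-up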
Details: stronger effect = higher value

Sequence of Polyadenylate-binding protein 1 (Homo sapiens) (P11940 whole entry, looked up): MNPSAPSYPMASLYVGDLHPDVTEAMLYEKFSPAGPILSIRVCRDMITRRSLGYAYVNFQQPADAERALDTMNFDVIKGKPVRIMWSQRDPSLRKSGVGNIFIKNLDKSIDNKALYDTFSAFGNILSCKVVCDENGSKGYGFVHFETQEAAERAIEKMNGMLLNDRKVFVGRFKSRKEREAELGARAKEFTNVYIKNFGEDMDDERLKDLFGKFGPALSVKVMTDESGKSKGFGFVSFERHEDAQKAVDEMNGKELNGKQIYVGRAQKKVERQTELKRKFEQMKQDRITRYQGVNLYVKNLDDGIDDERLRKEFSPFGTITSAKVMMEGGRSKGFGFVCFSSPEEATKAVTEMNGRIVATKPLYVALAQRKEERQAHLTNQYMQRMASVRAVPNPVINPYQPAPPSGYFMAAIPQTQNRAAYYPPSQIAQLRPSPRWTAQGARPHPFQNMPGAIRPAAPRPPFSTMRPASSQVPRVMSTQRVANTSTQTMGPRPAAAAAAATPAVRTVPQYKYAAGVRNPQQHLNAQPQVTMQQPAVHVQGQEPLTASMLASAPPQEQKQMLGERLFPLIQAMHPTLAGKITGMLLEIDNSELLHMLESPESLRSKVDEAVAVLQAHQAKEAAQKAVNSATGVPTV

Structure (SMILES) | inhibition (at 35 µM) | inhibition (confirmation repeats, at 20 µM)
Cc1cccc(N=C2NC(=O)/C(=C/c3cn(C)c4ccccc34)S2)c1 | -3.5% (inactive) | 
O=C(CCCN1C(=O)/C(=C/c2ccccc2)SC1=S)Nc1ccc(O)cc1 | -7.7% (inactive) | 
O=S1(=O)CCN(Cc2ccccc2Cl)CC1 | 33.1% (active) | 64.5%
O=C(c1ccc(S(=O)(=O)N2CCOCC2)cc1)N1CCN(c2ccccc2)CC1 | 3.8% (inactive) | 
CCN1CCN(CCNC(=O)c2ccc3c(c2)NC(=O)/C(=C\c2ccc(OC)c(OC)c2)S3)CC1 | 6.5% (inactive) | 
C[C@@H](NC(=O)[C@@H]1Cc2ccccc2CN1)C(=O)NC1CCCC1 | 21% (inactive) | 
Cc1cc2c(=O)n(CC(=O)NCC(=O)Nc3ccc(C(C)C)cc3)cnc2s1 | 9.1% (inactive) | 
CC(=O)Cn1cnc2c(cnn2-c2ccccc2)c1=O | -4.8% (inactive) | 
COc1ccc(OC)c(-n2nnnc2SCC(=O)Nc2cc(C)ccc2OC)c1 | 2.6% (inactive) | 
CN(C)CCCNC(=S)N1CCC(c2nc3ccccc3[nH]2)CC1 | -6% (inactive) | 
CCN1CCN(CCNC(=O)c2ccc(/C=C3/Sc4ccccc4N(Cc4cccc(C)c4)C3=O)cc2)CC1 | 60.2% (active) | 75.8%
CCCS(=O)(=O)N1CCN=C1SCc1cccc(F)c1 | -1.7% (inactive) | 
N#CC1=C(N)Oc2c(sc3ccccc23)C1c1ccco1 (centres undefined) | 86.3% (active) | 
O=C(CCc1c[nH]c2ccccc12)NCCOc1ccccc1 | 3.3% (inactive) | 
O=C1NC(c2cccc(Cl)c2)Nc2ccccc21 (centres undefined) | -16.8% (inactive) | 
Cc1cccc(N(C(=O)Cn2nnc(-c3ccc(C)o3)n2)C(C(=O)NC2CCCC2)c2ccncc2)c1 (centres undefined) | 11.1% (inactive) | 
Cc1nc(N)nc(SCc2ccc([N+](=O)[O-])cc2)c1N | 7.3% (inactive) | 
CC(C)(C)C(=O)CN1C2=NCCN2c2ccccc21 | -8.1% (inactive) | 
CCN1C(=O)/C(=c2\s/c(=C3\Sc4ccccc4N3C)c(=O)n2C)N(C)C1=S | -6.7% (inactive) | 
O=C1OC(/C=C/c2ccccc2)=NC/1=C/c1ccco1 | 16.6% (inactive) | 5.2%
C[C@@H]1CC[C@@]2(OC1)O[C@H]1C[C@H]3[C@@H]4CC=C5C[C@@H](O)[C@H](O)C[C@]5(C)C4CC[C@]3(C)[C@H]1[C@@H]2C (some centres undefined) | 7.2% (inactive) | 
O=C(c1ccco1)N1CCN(Cc2cccc(C(F)(F)F)c2)CC1 | 6.5% (inactive) | 
COc1ccc(Cl)cc1NC(=O)CCS(=O)(=O)c1cc2c(cc1C)NC(=O)CO2 | -1.1% (inactive) | 
COc1ccccc1-c1noc(CSc2nc(C)cc(=O)[nH]2)n1 | 56.6% (active) | 

Structure (SMILES) | inhibition (at 35 µM) | inhibition (confirmation repeats, at 20 µM)
COc1cccc(/C=C2/SC(=S)N(CC(=O)NC3C=CS(=O)(=O)C3)C2=O)c1 (centres undefined) | 8.2% (inactive) | 
O=C(CSc1ccc(-c2ccco2)nn1)Nc1cccc(F)c1 | -7.4% (inactive) | 
CC1(C)CC(=O)C(C2c3ccccc3S(=O)(=O)c3ccccc32)C(=O)C1 | 62.9% (active) | 
COc1ccc(-n2ncc3c2CC(C)(C)CC3NC(=O)CCc2c(C)noc2C)cc1 (centres undefined) | 9.7% (inactive) | 
Cc1[nH]c2ccccc2c1C(=O)CN1CCCC(C)C1 (centres undefined) | 8.2% (inactive) | 
COc1ccc(NS(=O)(=O)c2cc(NC(=O)/C=C/c3cc(OC)c(OC)c(OC)c3)ccc2N2CCCCC2)cc1 | -9.8% (inactive) | 
Cn1cc(CNC(=O)c2ccc(OC3CCN(Cc4ccccn4)CC3)cc2)cn1 | 9.6% (inactive) | 
COCc1cc(=O)n2[nH]c(C)c(-c3ccccc3)c2n1 | 8.4% (inactive) | 
O=C(N/N=C/c1ccccc1O)/C(=C/c1ccccc1)CCO | -0.9% (inactive) | 
COCC(=O)N1CCc2ccc(NC(=O)c3ccccc3Cl)cc2C1 | 9.8% (inactive) | 
Oc1ccc(N=Cc2sc3ccccc3c2Cl)cc1 | -14% (active) | 68.6%
C=CCN1C=C2C(=O)C(C)(OC(=O)CCc3ccccc3)C(=O)C=C2C=C1c1ccc(C#N)cc1 (centres undefined) | 38.3% (active) | 80.1%
CCOC(=O)N1CC=C2C(C#N)=C(N)C(C#N)(C#N)[C@H](c3cccs3)[C@H]2C1 | 82.2% (active) | 
COc1cc(NC(=O)CSc2ccc(-c3cccnc3)nn2)cc(OC)c1 | 15.1% (inactive) | 
C/C(=N\NC(=O)COc1ccc(C)cc1[N+](=O)[O-])c1ccc2c(c1)OCCO2 | 3.8% (inactive) | 
O=C(NCCCn1ccnc1)C(=O)NCC1OCCN1S(=O)(=O)c1cc(F)ccc1F (centres undefined) | 58.4% (active) | 
Cc1nnc(N(Cc2ccco2)C(=O)c2ccno2)s1 | 68.4% (active) | 
CC(C)=N/N=C1/NC(=O)C(Cc2ccccc2)S1 (centres undefined) | 4.2% (inactive) | 
COc1ccccc1NC(=O)c1cc(N2C(=O)C3C4CCC(C4)C3C2=O)ccc1Cl (centres undefined) | 1.6% (inactive) | 
COc1ccc(Nc2cc(Cl)ccc2C(=O)O)cn1 | 72.3% (active) | 106%
CS(=O)(=O)NCc1ccc(C(=O)NCc2ccccc2)cc1 | 48.1% (inactive) | 
COc1ccccc1C(=O)Nc1ccnn1C1CCN(C(=O)C(C)(C)C)CC1 | 8.7% (inactive) | 
COC(=O)/C=C\C(=O)Nc1cccc([N+](=O)[O-])c1 | 9.4% (inactive) | 
CC1CCN(S(=O)(=O)c2ccc3[nH]c(=O)ccc3c2)CC1 | -3.1% (inactive) | 

Structure (SMILES) | inhibition (at 35 µM) | inhibition (confirmation repeats, at 20 µM)
O=C(N/N=C/c1cccc([N+](=O)[O-])c1)c1ccncc1 | -0.6% (inactive) | 
CC(=O)NS(=O)(=O)c1ccccc1 | 8.1% (inactive) | 
Cc1cccc(NC(=O)/C(=C\c2ccco2)NC(=O)c2ccccc2)c1 | 52.1% (active) | 
COc1ccc(-n2c(=O)[nH]c3cc(C(=O)NCCc4ccc(OC)c(OC)c4)ccc3c2=O)c(OC)c1 | 11% (inactive) | 
CC(C)(C)NC(=O)CSc1nnc(NC(=O)CCc2ccccc2)s1 | -1.7% (inactive) | 
CC(=O)OCc1cc2cc(C)ccc2[nH]c1=O | 9.2% (inactive) | 
NS(=O)(=O)c1ccc(NC(=S)N2CCCC2)cc1 | 28.2% (active) | 50.5%
COc1ccc(C(=O)N(C)CC(O)c2ccccc2)cc1OC1CCN(C(C)=O)CC1 (centres undefined) | -3.1% (inactive) | 
Cc1cc(Cl)c2oc(C(=O)NC(C)c3ccncn3)c(C)c2c1 (centres undefined) | -10% (inactive) | 
O=C(CSc1ncccn1)N1CCCC1 | 9.6% (inactive) | 
CC(C)(C)C(=O)OCc1nc(-c2ccc(O)c(O)c2)cs1 | 10% (inactive) | 
CCc1cccc(C)c1NC(=O)CSc1nnc(-c2ccco2)n1N | -0.1% (inactive) | 
COc1ccc(Cc2nnc(NC(=O)Cc3cccs3)s2)cc1 | 72.4% (active) | 
Cc1ccc(C)n1C(Cc1ccccc1)C(=O)O (centres undefined) | 69.6% (active) | 
CN1CCc2c(sc3c2c(NCc2ccco2)nc2nnnn23)C1 | 94.1% (active) | 
O=C(Nc1ccc(Br)cc1F)C1CC(=O)N(C2CCCCC2)C1 (centres undefined) | -1% (inactive) | 
CN(C(=O)c1ccno1)c1nnc(-c2cccnc2)s1 | 12% (inactive) | 
Cc1ccc(NC(=O)Cc2nnc(SCC(=O)Nc3nncs3)n2C)cc1 | -10.3% (inactive) | 
CC(C)c1ccccc1OCC(O)CN(CC(O)COc1cccc2ccccc12)C(C)C (centres undefined) | 5.7% (inactive) | 
O=C(N/N=C/c1cc(Cl)cc([N+](=O)[O-])c1O)C(O)(c1ccccc1)c1ccccc1 | 30.5% (inactive) | 
COc1ccc(CNC(=O)C(=O)NCC2OCCN2C(=O)c2ccc(OC)cc2)cc1 (centres undefined) | -1% (inactive) | 
COc1ccc(N2CCN(C(=O)Cn3cnc4sc(C)c(S(=O)(=O)N5CCOCC5)c4c3=O)CC2)cc1 | -2.8% (inactive) | 
COCCCNS(=O)(=O)c1cccc(S(=O)(=O)c2cccc(S(=O)(=O)NCCCOC)c2)c1 | -6.2% (inactive) | 
COc1ccc(-c2ocnc2C(=O)Nc2ccc3c(c2)CCC3)cc1 | 5.3% (inactive) | 

Structure (SMILES) | inhibition (at 35 µM) | inhibition (confirmation repeats, at 20 µM)
CCc1nnc(NC(=O)CCC(=O)N2CCN(c3cc(C)ccc3C)CC2)s1 | 11.5% (inactive) | 
COC(=O)[C@H](Cc1ccccc1)NC(=O)Nc1ccc(OC)cc1 | -6.6% (inactive) | 
CCOc1cc(CN2CCCC(CO)(Cc3ccc(F)cc3F)C2)ccc1OC (centres undefined) | 4.9% (inactive) | 
CCc1ccc(Nc2ncc3c(n2)CC(c2ccco2)CC3=O)cc1 (centres undefined) | 6.2% (inactive) | 
COc1ccc(C(=O)Nc2ccc(C3(C#N)CCCC3)cc2)cc1OC | -5.5% (inactive) | 
O=C(N/N=C/c1c(Cl)[nH]c2ccccc12)c1sc2ccccc2c1Cl | -2.8% (inactive) | 
Cc1ccnc2nc(C(=O)Nc3nnc(-c4ccccc4)o3)nn12 | -1.8% (active) | 82.4%
CS(=O)(=O)c1sc2nc(-c3ccccc3)cc(-c3ccccc3)c2c1N | 117% (active) | 
COc1ccccc1NC(=O)CSc1nnc(C)n1CC1CCCO1 (centres undefined) | 9.2% (inactive) | 
COC(=O)Cc1ccc(NC(=S)NCc2ccc(Cl)cc2)cc1 | 1.5% (inactive) | 
Cc1ccccc1NC(=O)CN1C(=O)N/C(=C\c2cccn2-c2cccc(C(=O)O)c2)C1=O | 82.4% (inactive) | 24.9%
O=C(CCC1CCN(C(=O)c2cccc(Cl)c2F)CC1)Nc1ccccc1 | -10.6% (inactive) | 
O=C(c1ccc(CS(=O)(=O)c2ccccc2)o1)N1CCN(c2ccccc2)CC1 | 28.3% (active) | 62.1%
COc1ccc(-n2c(-c3ccc(OC)c(OC)c3)n[nH]c2=S)cc1 | 4.9% (inactive) | 
Cc1cc(=O)oc(C)c1C(=O)NCc1ccc(F)cc1 | 28.4% (inactive) | 
CCOC(=O)C(C)Sc1nnc(CSc2nc3nc(C)cc(C)n3n2)o1 (centres undefined) | 2.5% (inactive) | 
O=C(/C=C/c1ccco1)NC(=S)N1CCCCC1 | 1.1% (inactive) | 
Cc1ccc2sc(N(CCN(C)C)C(=O)/C=C/c3cccs3)nc2c1C | -1.9% (inactive) | 
COc1ccc(C(=O)NCCSc2ccccc2C)cc1 | 1.1% (inactive) | 
COC(=O)c1c(NC(=O)c2c(Cl)cnn2C)sc(C)c1C | -5.8% (inactive) | 
Cc1c(C)c(C)c2[nH]c(=S)[nH]c2c1C | 9.8% (inactive) | 
CCC1(CC)Cc2ccccc2-c2nc(CCl)[nH]c(=O)c21 | -1.7% (inactive) | 
